Results reported in the supplement of paper PMC6897291.

Test system: RIVA
Assay: growth inhibition by drug plus 177Lu-lilotomab satetraxetan (1 - RLU/untreated control) (fraction); higher = stronger inhibition
Settings: 177Lu-lilotomab satetraxetan 0.5 ug/ml
Method: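 RIVA (RI-1) ABC-DLBCL cells were pretreated or not for 18 h with 0.5 ug/ml 177Lu-lilotomab satetraxetan (600 MBq/mg), washed and seeded (3000 cells/well) on 384-well plates pre-printed with the Selleck Cambridge Cancer Compound library. Viability was read by RealTime-Glo luminescence on days 3-6 after seeding. Effect = 1 - RLU/mean RLU of the 48 untreated no-drug control wells per plate; Bliss score = (M-E)/(1-Fa).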

SMILES	growth inhibition by drug plus 177Lu-lilotomab satetraxetan (10 nM, time (day): 3)	growth inhibition by drug plus 177Lu-lilotomab satetraxetan (10 nM, time (day): 4)	growth inhibition by drug plus 177Lu-lilotomab satetraxetan (10 nM, time (day): 5)	growth inhibition by drug plus 177Lu-lilotomab satetraxetan (10 nM, time (day): 6)	growth inhibition by drug plus 177Lu-lilotomab satetraxetan (100 nM, time (day): 3)	growth inhibition by drug plus 177Lu-lilotomab satetraxetan (100 nM, time (day): 4)	growth inhibition by drug plus 177Lu-lilotomab satetraxetan (100 nM, time (day): 5)	growth inhibition by drug plus 177Lu-lilotomab satetraxetan (100 nM, time (day): 6)
N#Cc1c(O)c2c(-c3ccc(-c4ccccc4O)cc3)csc2[nH]c1=O	0.57	0.613	0.615	0.612	0.402	0.488	0.487	0.49
O=C1CN2Cc3c(ccc(Cl)c3Cl)N=C2N1 [Anagrelide]	0.547	0.616	0.633	0.635	0.54	0.612	0.625	0.631
C[C@]12CCC(=O)C=C1CC[C@@H]1[C@@H]2[C@@H](O)C[C@@]2(C)[C@H]1CC[C@]2(O)C(=O)CO [Hydrocortisone (Cortisol)]	0.519	0.578	0.597	0.608	0.101	0.303	0.317	0.347
FC(F)c1nc2ccccc2n1-c1nc(N2CCOCC2)nc(N2CCOCC2)n1	0.45	0.529	0.568	0.572	0.763	0.779	0.782	0.761
CNC(=O)c1cc(Oc2ccc(NC(=O)Nc3ccc(Cl)c(C(F)(F)F)c3)c(F)c2)ccn1 [Regorafenib (BAY 73-4506)]	0.632	0.688	0.717	0.733	0.463	0.581	0.629	0.644
